TGFb inhibitor = TGF-b pathway inhibition; HepG2 CAGA-GFP TGF-b/SMAD3 reporter, GFP fluorescence, 18 h; TGF-beta stimulated, 500 pg/mL final; Potency, µM (highest dose often 46.1 µM), for the others: top-dose activity, negative = inhibition, actives largely listed as inhibitors; 410,000 compounds, 1.2% hits; AID 588855; also: % is scaled to controls: 0 for no effect and ±100 for the full control effect; nearly all actives have a fitted effect of over 65% in size
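HEPG2 CAGA-GFP, 1000 cells/well; 2 h settle, 37 C; cpd via pin tool; TGF-b 500 pg/mL final; 18 h, 37 C; GFP imaging ex488/em500-530; %Activity normalised to -TGF-b and +DMSO controls; CRC fit, curve class.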
HT1080NT lethal = kills 2HG-producing HT-1080-NT fibrosarcoma cells | HT-1080-NT fibrosarcoma viability, CellTiter-Glo ATP luminescence, 48 h | Potency, µM (titrated, usually from 46.1 µM), for the others: at the top dose activity, negative = less viability, usual class: cytotoxic | 360,000 compounds, 1.6% hits;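 also: NT is the 2HG producing partner of a matched IDH1 knockdown line; 0% = DMSO-treated cells and -100% = media-only wells without cells; nearly all actives have a fitted effect of over 55% in size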
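750 cells/well, RPMI + 5% FBS; 2 h settle, compound pin-transfer, 48 h at 37 degrees C. CellTiter-Glo 10 min RT, luminescence. Normalized to DMSO and media-only wells.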
KB-3-1 tox = kills parental KB-3-1 adenocarcinoma cells; KB-3-1 viability, CellTiter-Glo ATP luminescence, 72 h; Potency, µM (top dose mostly 46.1 µM), most hits filed as cytotoxic; 400,000 compounds, 1.4% hits; AID 1347075; also: % is scaled to controls: 0 for no effect and ±100 for the full control effect; nearly all actives have a fitted effect of over 60% in size
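Using CellTiter-Glo luminescence, growth of non-resistant KB-3-1 adenocarcinoma cells is assessed 72 h after pin-tool compound addition at 37 °C. Normalized responses across the concentration series yield fitted curves.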
HT1080 IDH1KD tx = HT-1080 IDH1 knockdown cell toxicity (counter line). HT-1080 IDH1 knockdown viability, ATP luminescence, 48 h. 360,000 compounds, 2% hits. Potency, µM (series often up to 46.1 µM), inactives show at the top dose activity, negative = toxicity, most hits filed as cytotoxic;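 also: 0% = DMSO wells and -100% = cell-free medium wells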
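CellTiter-Glo luminescence after 48 h compound exposure at 37 degrees C of IDH1-knockdown HT-1080 cells in 5% FBS RPMI. %Activity scaled between DMSO wells and cell-free media wells, with curves fitted and assigned curve classes.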
HepG2 viability = kills HepG2 cells in TGF-b inhibitor counter-screen; HepG2 CAGA-GFP viability, ATP luminescence, 18 h; Potency, µM (doses to about 46.1 µM), inactives show at the top dose activity change, negative = cytotoxicity, usual class: cytotoxic; 410,000 compounds, 0.76% hits; AID 588856
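HepG2 CAGA-GFP cells (1000/well, DMEM with 1% FBS) received compound, then TGF-beta at 500 pg/mL final, and were incubated 18 hours at 37 degrees C. Viability was read by CellTiter-Glo luminescence. Media-only wells were set as complete cell-killing and DMSO as no toxicity.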
KB-V1 MDR tox = KB-V1 MDR subline cytotoxicity | KB-V1 MDR cells viability, CellTiter-Glo, 72 h | Potency, µM (top dose mostly 46.1 µM), most hits filed as cytotoxic | 400,000 compounds, 3.4% hits | AID 1347076; also: % is scaled to controls: 0 for no effect and ±100 for the full control effect; nearly all actives have a fitted effect of over 60% in size
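KB-V1 cells (P-gp-expressing MDR subline of KB-3-1) in phenol-red-free DMEM with 10% FBS were exposed to library compounds over a concentration series for 72 h at 37 degrees C. Viability read by CellTiter-Glo luminescence; concentration-effect curves fitted after normalization.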
Starred values were filed as active, the others as inactive; i = inactive; ? = inconclusive; . = no result shown. This is a sample that favours compounds with a hit; in the whole collection about 6.6% have one here. Calls follow the shape of the dose curve; as a rule, active = well fitted curve in the direction sought with a large enough effect; inconclusive = small, poorly fitted or top-dose-only effect, or another doubt; inactive = no such curve, though single readings can be large; an effect the other way counts as inactive or inconclusive. Potency is read from the fitted curve at half-maximal effect.

SMILES | TGFb inhibitor | HT1080NT lethal | KB-3-1 tox | HT1080 IDH1KD tx | HepG2 viability | KB-V1 MDR tox
O=C(NCc1ccccc1Cl)c1ccc2c(c1)ncn2-c1cccc(F)c1 | -26% | . | i | . | -13% | i
CCCN1C(=O)C(=O)c2cc(C)ccc21 | 4% | ? | 6.5µM* | ? | 7% | 8.2µM*
CN(Cc1ccccc1)c1nc2c(c(=O)[nH]c(=O)n2C)n1Cc1ccccc1 | 16% | 4% | i | 7% | -3% | 9.2µM*
Nc1ccccc1SC(CC(=O)c1ccccc1)c1cccc([N+](=O)[O-])c1 (stereo not given) | ? | ? | ? | ? | -114% | ?
Cc1csc(NC(=O)CSc2nc3[nH]c(=O)cc(O)c3s2)n1 | ? | 5.8µM* | 4.1µM* | 5.2µM* | 24% | 21µM*
Cc1ccc(NC(=O)[C@H](Cc2c[nH]c3ccccc23)NC(=O)[C@@H]2Cc3ccccc3CN2)c(C)c1 | -28% | ? | 1.8µM* | ? | -46% | ?
N#Cc1c(C(F)(F)F)cc(-c2cccs2)nc1SCC(=O)Nc1ccc(F)cc1 | -21% | . | i | . | -6% | i
CCCSCCCNC(=O)C1CCN(C(=O)c2cnn(-c3ccccc3)c2-n2cccc2)CC1 | ? | . | i | . | -10% | i
COc1cccc(-c2cnc3c(NC=O)cc(-c4cc(OC)c(OC)c(OC)c4)cn23)c1 | 32% | ? | i | 16µM* | -47% | ?
Cc1cc(C(=O)COC(=O)Cc2n[nH]c(=O)c3ccccc23)c(C)n1-c1cccc(C(F)(F)F)c1 | ? | 3% | ? | -1% | -20% | 21µM*
CCCN(CCC)S(=O)(=O)c1ccc(Cl)c([N+](=O)[O-])c1 | ? | ? | i | 23µM* | -23% | i
CC1CCC(C(C)C)C(OCC(O)CNC(C)(C)C)C1 (stereo not given) | 0% | -19% | i | -2% | -15% | i
CC(C)Oc1ccc(CNC(=S)Nc2ccccc2)cc1Cl | ? | 4% | i | 3% | -27% | i
Cc1cc(C(=O)N2CCN(S(C)(=O)=O)CC2)sc1-c1ccccc1 | 1% | -1% | i | 3% | 7% | i
COc1ccc(S(=O)(=O)N2c3ccccc3OCC2CC(=O)O)cc1 (stereo not given) | 2% | ? | ? | ? | -2% | ?
N=c1c2c(-c3ccccc3)c(-c3ccccc3)n(Cc3ccco3)c2ncn1CCO | ? | 18µM* | i | 18µM* | -100% | i
CCOC(=O)c1ccc(NC(=O)Nc2ccn(C)n2)cc1 | 20% | 2% | i | ? | -29% | 16µM*
c1ccc(NCc2nc3ccccc3n2CCOc2ccccc2)cc1 | 3% | 2% | i | -6% | 37% | ?
Cc1ccccc1NC(=O)/C=C/c1ccc([N+](=O)[O-])s1 | 7.1µM* | 4.1µM* | ? | 3.7µM* | 7.9µM* | ?
O=C(CCCCCN1C(=O)c2cccc3cccc(c23)C1=O)NCc1cccnc1 | -2% | 2.9µM* | i | 2.3µM* | 32% | ?
CCc1nc2oc3ccccc3c(=O)c2c(=O)n1-c1ccc(C)cc1 | 0% | -21% | i | -21% | 9% | i
Cc1ccc(C(=O)N2CCN3C(=O)c4ccccc4C23c2ccc(Cl)cc2)cc1 (stereo not given) | -15% | ? | i | ? | -37% | i
CC(C)CN(CC(C)C)CC(O)COc1ccccc1Br (stereo not given) | 11µM* | ? | i | ? | 11µM* | i
CC(=O)c1c(C)[nH]c(C(=O)COC(=O)CNS(=O)(=O)c2ccccc2)c1C | 22% | 6% | i | 8% | -2% | i
Cn1c(/C=C/c2ccccc2)nc2ccccc2c1=O | -1% | ? | ? | ? | -19% | ?
